About 83,000 compounds went through this panel and 20% of them were active in at least one assay; those are over-represented in the sample as a whole.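 Testing used 96-well plates and a 48-hour single-concentration exposure. Example: -40 means 40% of the starting cells died.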 Unmarked numbers belong to inactive results. Calls of active or inactive are those of the source. Rule for the calls: active = growth percent below 10; inactive = the rest.
What was measured:
Assay in all cases: NCI-60 one-dose screen, 48 h (100 = growth as untreated, 0 = no growth, -100 = all killed)
Settings in all cases: 10 µM unless noted
[1] = system: NCI-H23 lung
[2] = system: NCI-H226 lung
[3] = system: NCI-H322M lung
[4] = system: HOP-62 NSCLC
[5] = system: NCI-H460 lung
[6] = system: HOP-92 NSCLC
[7] = system: NCI-H522 lung
[8] = system: A549/ATCC NSCLC
[9] = system: 786-0 renal
[10] = system: COLO 205 colon

## COc1ccc(-c2cc(-c3nnc(SCC(=O)Nc4ccc(/C(C)=N\O)cc4)n3-c3ccccc3)c3cc(OC)ccc3n2)cc1
[1]
  growth: 86.4%
[2]
  growth: 86.1%
[3]
  growth: 79%
[4]
  growth: 79.4%
[5]
  growth: 83.9%
[6]
  growth: 78.4%
[7]
  growth: 35.1%
[8]
  growth: 51.2%
[9]
  growth: 83.5%
[10]
  growth: 93.6%

## COc1ccc(C(=O)c2cc(OC)c(OC)c(OC)c2)cc1OC(=O)C(Cl)(Cl)Cl
[1]
  growth: 26.9%
[2]
  growth: 95.4%
[3]
  growth: 38.4%
[4]
  growth: 17.3%
[5]
  growth: 5.08% (active)
[6]
  growth: 50.3%
[7]
  growth: -13.3% (active)
[8]
  growth: 19%
[9]
  growth: 20.9%
[10]
  growth: 13%

## COc1cc(/C=C/C(=O)/C=C/c2cc3ccc(Cl)cc3n(Cc3ccccc3)c2=O)ccc1O
[1]
  growth: -20.6% (active)
[2]
  growth: -6.08% (active)
[3]
  growth: 23.9%
[4]
  growth: -6.74% (active)
[5]
  growth: -29.1% (active)
[6]
  growth: -5% (active)
[7]
  growth: -37.6% (active)
[8]
  growth: -3.99% (active)
[9]
  growth: -55.7% (active)
[10]
  growth: 7.89% (active)

## CC1(C)Cc2c(Br)c(Br)c(Br)c(OCC(O)CN3CCOCC3)c2O1 (stereo not given)
[1]
  growth: 93.9%
[2]
  growth: 109%
[3]
  growth: 72.4%
[4]
  growth: 97.3%
[5]
  growth: 93.8%
[6]
  growth: -38.2% (active)
[7]
  growth: -84.2% (active)
[8]
  growth: 86.7%
[9]
  growth: 79.2%
[10]
  growth: 116%

## COc1cc(C(C)c2ccc3c(ccn3C)c2)cc(OC)c1OC (stereo not given)
[1]
  growth: 29.3%
[2]
  growth: 67.2%
[3]
  growth: 42.8%
[4]
  growth: 29.4%
[5]
  growth: 2.89% (active)
[6]
  growth: 48.2%
[7]
  growth: 11.3%
[8]
  growth: 16.3%
[9]
  growth: 22.6%
[10]
  growth: -56.6% (active)

## Cc1cc(O)cc(O)c1N=NC1=NCCS1
[1]
  growth: 98%
[2]
  growth: 117%
[3]
  growth: 97.8%
[4]
  growth: 95.7%
[5]
  growth: 115%
[6]
  growth: 109%
[7]
  growth: 90.3%
[8]
  growth: 101%
[9]
  growth: 96.6%
[10]
  growth: 100%

## C=C1C(=O)O[C@H]2[C@H]1CC/C(C=Nc1c(N)cc(C(F)(F)F)cc1Br)=C\CC[C@@]1(C)O[C@@H]21
[1]
  growth: 30%
[2]
  growth: 38.3%
[3]
  growth: 77.8%
[4]
  growth: 52%
[5]
  growth: 26.7%
[6]
  growth: -15.5% (active)
[7]
  growth: -68% (active)
[8]
  growth: 58%
[9]
  growth: -41.8% (active)
[10]
  growth: -52.1% (active)

## C#CC[C@@H]1C[C@]2(C)[C@H]3CC[C@@H]4[C@H]5[C@H](C(=C)C)CC[C@]5(C(=O)O)CC[C@@]4(C)[C@]3(C)CC[C@H]2C(C)(C)[C@H]1O
[1]
  growth: 47.9%
[2]
  growth: 29.1%
[3]
  growth: 67.5%
[4]
  growth: 59%
[5]
  growth: 10.4%
[6]
  growth: -6.27% (active)
[7]
  growth: 61.8%
[8]
  growth: 16.9%
[9]
  growth: -1.51% (active)
[10]
  growth: 83.2%

## OCCNc1nc(NCCO)nc(Nc2ccc(C3=NN(c4cc(Cl)cc(Cl)c4)C(c4ccc(Cl)cc4)C3)cc2)n1 (stereo not given)
[1]
  growth: 29.1%
[2]
  growth: 109%
[3]
  growth: 14.6%
[4]
  growth: 15.9%
[5]
  growth: -22.7% (active)
[6]
  growth: 60.7%
[7]
  growth: 58.9%
[8]
  growth: 2.31% (active)
[9]
  growth: -19.6% (active)
[10]
  growth: 7.12% (active)

## COc1cc(NCC(=O)Nc2cc(Nc3ccc(C)cc3)ncn2)c(Cl)c(OC)c1Cl
[1]
  growth: 91.7%
[2]
  growth: 85.4%
[3]
  growth: 84.8%
[4]
  growth: 87%
[5]
  growth: 101%
[6]
  growth: 78.7%
[7]
  growth: 74.1%
[8]
  growth: 80.1%
[9]
  growth: 96.7%
[10]
  growth: 85.8%

## Cc1nc2sc(C(=O)Nc3ccccc3)c(N)c2cc1C(C)O (stereo not given)
[1]
  growth: 39%
[2]
  growth: 108%
[3]
  growth: 49.9%
[4]
  growth: 30.1%
[5]
  growth: 11.2%
[6]
  growth: 73%
[7]
  growth: 18.3%
[8]
  growth: 25.6%
[9]
  growth: 31.1%
[10]
  growth: 6.99% (active)

## COC(=O)c1nc(-c2ccccc2)oc1S(=O)(=O)n1nc(C)cc1N
[1]
  growth: 92.1%
[2]
  growth: 110%
[3]
  growth: 91.8%
[4]
  growth: 97%
[5]
  growth: 96.9%
[6]
  growth: 49.5%
[7]
  growth: -25.8% (active)
[8]
  growth: 94.9%
[9]
  growth: 80.6%
[10]
  growth: -63.9% (active)

## Oc1ccc(CNNc2ccnc3c(O)cccc23)c2cccnc12
[1]
  growth: 31.6%
[2]
  growth: 86.7%
[3]
  growth: 47.8%
[4]
  growth: 25.2%
[5]
  growth: 12.3%
[6]
  growth: 54.3%
[7]
  growth: 13%
[8]
  growth: 26.5%
[9]
  growth: 39%
[10]
  growth: 64.8%

## N#Cc1ccc(Oc2ccc3ccc(=O)oc3c2)cc1
[1]
  growth: 101%
[2]
  growth: 102%
[3]
  growth: 111%
[4]
  growth: 102%
[5]
  growth: 103%
[6]
  growth: 67%
[7]
  growth: 105%
[8]
  growth: 109%
[9]
  growth: 95.5%
[10]
  growth: 102%
